# Reference: PubChem BioAssay AID777 (Sanford-Burnham Center for Chemical Genomics, 2007)
# Among all 96,000 compounds or so, about 19,000 (20%) were called active.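 The calls were made as follows: active = blocking of liver enzyme CYP2C9 beyond about 50% at 5 µM (limit read from the data); inactive = the rest.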 A selection follows.
# Target: Cytochrome P450 2C9 (Homo sapiens) (UniProt P11712)
# Assay: blockers of cytochrome P450 2C9 activity – biochemical, luminescence, ADME assay, primary screen (AID 777)
# Conditions: CYP2C9 Supersomes, luciferin-H conversion, at 5 µM, stronger effect = higher value
# Sequence of Cytochrome P450 2C9 (Homo sapiens) (P11712 whole entry, looked up): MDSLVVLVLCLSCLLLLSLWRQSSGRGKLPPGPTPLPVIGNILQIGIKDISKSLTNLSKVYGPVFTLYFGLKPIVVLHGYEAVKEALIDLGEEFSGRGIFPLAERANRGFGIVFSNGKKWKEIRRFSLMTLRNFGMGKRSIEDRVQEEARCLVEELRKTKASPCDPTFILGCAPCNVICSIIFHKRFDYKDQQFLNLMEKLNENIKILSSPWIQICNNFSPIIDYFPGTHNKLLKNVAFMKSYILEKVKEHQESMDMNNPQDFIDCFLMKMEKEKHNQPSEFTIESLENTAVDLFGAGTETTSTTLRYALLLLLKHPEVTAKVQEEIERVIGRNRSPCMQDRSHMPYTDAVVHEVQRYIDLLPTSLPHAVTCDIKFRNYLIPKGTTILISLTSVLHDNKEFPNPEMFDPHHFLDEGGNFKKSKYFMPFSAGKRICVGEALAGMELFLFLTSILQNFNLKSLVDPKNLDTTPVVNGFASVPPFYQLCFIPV
row,Structure (SMILES),inhibition
1,O=C(Nc1nsc(-c2ccccc2)n1)c1ccncc1,45.7% (inactive)
2,COc1cc(C2C(C(=O)c3ccc(C)o3)=C(O)C(=O)N2CCc2ccccc2)ccc1O (centres undefined),5.2% (inactive)
3,O=C(Nc1ccc(-n2ccnc2P(=O)(O)c2ccccc2)cc1)c1ccccc1Br,95.5% (active)
4,Cc1ccc(CNC(=O)C2CCCN2C(=O)NCc2ccccc2)cc1 (centres undefined),-10% (inactive)
5,CCOC(=O)/C(C#N)=C/c1ccc(OCC(=O)Nc2ccccc2)c(OC)c1,14.7% (inactive)
6,CN(C)c1nc2n(c(=O)n1)CCO2,2.6% (inactive)
7,O=C(CN1CCN(S(=O)(=O)/C=C/c2ccccc2)CC1)NC(=O)NCc1ccco1,40.2% (inactive)
8,O=C1CCCC2=C1C(c1cccs1)n1nc(SCc3ccccc3)nc1N2 (centres undefined),-9.5% (inactive)
9,Cn1nc(-c2ccc(Cl)cc2)c2cc(C(=O)NCc3ccco3)sc21,43.4% (inactive)
10,CCOC(=O)c1sc(NC(=O)CSc2nnc(-c3ccco3)o2)c(C(=O)OCC)c1C,78.6% (active)
11,CCCc1cc(-c2n[nH]c(=S)n2Cc2ccccc2)cs1,38.6% (inactive)
12,O=C(CN1CCOCC1)Nc1cc(Cl)ccc1Cl,-138% (inactive)
13,COc1c(O)cccc1-c1nnn(CCC(=O)OCC(=O)c2ccccc2)n1,29% (inactive)
14,O=C(Cn1cc2c(n1)CCCCC2)NCCN1CCOCC1,-11.3% (inactive)
15,CSCC[C@H](NC(=O)NCc1cccs1)C(=O)O,-6.8% (inactive)
16,O=c1nc2s/c(=C\c3ccco3)c(=O)n2nc1Cc1ccccc1,-5.6% (inactive)
17,O=c1c2ccccc2c(-c2ccc(Br)cc2)nn1Cc1ccccc1,21.5% (inactive)
18,COc1ccc(C2C(C#N)=C(N)Oc3n[nH]c(C)c32)cc1CN1CCN(c2ccc(F)cc2)CC1 (centres undefined),28% (inactive)
19,CCOc1ccccc1C(=O)NCCCn1ccnc1,65.1% (active)
20,COc1ccc(C)cc1NC(=O)CSc1nc(SC)ns1,-3.2% (inactive)
21,Cc1ccc(S(=O)(=O)/N=C(\CN2CCOCC2)N2CCOCC2)cc1,7.1% (inactive)
22,O=C(NC12CC3CC(CC(C3)C1)C2)N1CCCC(CO)C1 (centres undefined),12.4% (inactive)

row,Structure (SMILES),inhibition
1,CCCc1nc2ccccc2c(C(=O)OCC(=O)c2ccc3c(c2)NC(=O)CO3)c1CC,-20.4% (inactive)
2,Cc1nc(SCC(=O)Nc2cc(C)on2)c2c3c(sc2n1)CCCC3,-1.7% (inactive)
3,Clc1cccc(N=C2NN=C(c3ccc4c(c3)OCCO4)CS2)c1,77.7% (active)
4,Cc1ccc(NC(=O)CN(C)S(=O)(=O)c2cnc[nH]2)cc1C,93.7% (active)
5,COc1cc(CNCc2cccs2)cc(Br)c1OC,8.7% (inactive)
6,COc1ccc(C(=O)NC(=S)Nc2ccccc2N2CCN(S(C)(=O)=O)CC2)cc1OC,54.8% (active)
7,CC1CCc2c(c3ccccc3[nH]c2=O)O1 (centres undefined),35% (inactive)
8,NC(=O)N1CCCC1C(=O)Nc1ccc(Cl)c(Cl)c1 (centres undefined),14.9% (inactive)
9,CCc1c(-c2ccccc2)nc(N)c(C#N)c1-c1cccs1,21.7% (inactive)
10,Cc1ccc(NC(=O)C2CCCN(S(=O)(=O)c3c(C)noc3C)C2)c(C)c1 (centres undefined),8.4% (inactive)
11,O=C(NCCc1ccc2c(c1)OCCO2)c1cc2ccccc2o1,35.2% (inactive)
12,Cc1cc(=O)oc(C)c1C(=O)NCc1ccc(F)cc1,51.6% (active)
13,Cn1c(Cc2csc(N)n2)nnc1SC/C=C/c1ccccc1,27.1% (inactive)
14,Cc1ncn(C23CC4CC(CC(O)(C4)C2)C3)n1,10.7% (inactive)
15,C1=C(CCNc2ncnc3c2cnn3-c2ccccc2)CCCC1,62% (active)
16,CSc1nnc2c(n1)OC(c1cn(C)c3ccccc13)N(C(C)=O)c1ccccc1-2 (centres undefined),1.6% (inactive)
17,OC(COCCC12CC3CC(CC(C3)C1)C2)CN1CCCCC1 (centres undefined),3.4% (inactive)
18,COC(=O)Nc1ncc(CN2CCCCC2)s1,3.8% (inactive)
19,COc1ccc(S(=O)(=O)NCc2ccc(C(=O)N(C)Cc3ccco3)cc2)cc1,63.2% (active)
20,O=c1cc(CSc2ccc(Cl)cc2)nc(N2CCOCC2)[nH]1,8.5% (inactive)
21,CCCNC(=O)CN(Cc1ccccc1F)S(=O)(=O)c1ccc(C)cc1,74.3% (active)
22,Cc1ccc(-n2c(=O)c(C#N)cc3c(=O)n4ccccc4nc32)cc1C,-2.8% (inactive)

row,Structure (SMILES),inhibition
1,N=C(N)SCc1cccc2ccccc12,-24.4% (inactive)
2,CC(Oc1ccc2ccccc2c1)C(=O)NNC(=S)NC(=O)c1ccco1 (centres undefined),85.3% (active)
3,Cc1noc(C)c1S(=O)(=O)N1CCCC(C(=O)Nc2nccs2)C1 (centres undefined),56.5% (active)
4,CC1(C)CC(=O)C=C(NCCN2CCNCC2)C1,-8.1% (inactive)
5,O=C(Oc1ccc2c(c1)CCC2)N1CCOCC1,0.4% (inactive)
6,O=C(CN1CCN(c2ncc(C(F)(F)F)cc2Cl)CC1)Nc1ccc2c(c1)OCO2,8.6% (inactive)
7,CCCn1c(SCC(=O)Nc2cccc(C(=O)OCC)c2)nnc1-c1ccoc1C,15.8% (inactive)
8,Cn1cnc([N+](=O)[O-])c1Sc1ccccc1,8.6% (inactive)
9,CC(C)C(c1nnnn1C1CCCC1)N1CCN(c2ccccc2F)CC1 (centres undefined),8.2% (inactive)
10,COc1ccccc1C(=O)N1CCNC(=O)C1CC(=O)Nc1ccc(Cl)cc1 (centres undefined),27.9% (inactive)
11,CCCCOC(=O)Nc1sc2nc(C)cc(C)c2c1-n1cccc1,37.4% (inactive)
12,COc1cc(N2CCCC2)c(OC)cc1/C=C(/C#N)c1cccc(Br)c1,67.5% (active)
13,CC1CCCCC1NC(=O)CSc1nnc(N)s1 (centres undefined),-16.3% (inactive)
14,O=C1OC(c2ccc(Cl)cc2)=N/C1=C\c1cccnc1,18.2% (inactive)
15,OCCNc1nc2ccccc2[nH]1,2.6% (inactive)
16,Cc1ccc(S(=O)(=O)N(C)CC(=O)NC2CCCC2)cc1,-30.3% (inactive)
17,COc1cc(C(=O)Nc2nccs2)cc(OC)c1OC,42% (inactive)
18,COCCN1Cc2cccc(C(=O)Nc3ccccc3OC)c2C1=O,34.5% (inactive)
19,CC(=O)c1ccc(NC(=O)N[C@@H](Cc2ccccc2)C(=O)O)cc1,4.2% (inactive)
20,COc1ccc(-c2cc(C(F)(F)F)nc(NCc3cccnc3)n2)cc1,55.3% (active)
